Test [1] deals with PRMT1 (protein arginine N-methyltransferase 1). Description: small molecules binding arginine methyltransferase PRMT1 – biochemical, small-molecule microarray, 635 nm fluorescence, primary screen (AID 1088).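 Note: binding of Prmt1 protein to compounds spotted on small-molecule microarray slides.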 The conditions noted are these: higher = more signal.
Test [2] in a line: growth effects on S. cerevisiae YJM789 – YJM789 clinical isolate, OD600, 24 h, basal, primary screen (AID 1089).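 Note: growth of clinical yeast isolate S. cerevisiae YJM 789 seeded 1000 cells per well; test concentration not given here.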 The following applies: higher = more signal, called active from +8 up or from −8 down.
A short description of test [3]: S. pombe growth modifiers, basal conditions – strain 972, OD600, 24 h, no modulator, primary screen (AID 1090).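 Note: basal condition with compound alone and no growth modifier present; test concentration not given here.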 The following applies: S. pombe 972 growth, higher = more signal, called active from +8 up or from −8 down.
A short description of test [4]: budding yeast growth modifiers under rapamycin – strain BY4716, OD600, 96 h, primary screen (AID 1091). Note: test concentration not given here. The following applies: S. cerevisiae BY4716 + rapamycin, higher = more signal, called active from +8 up or from −8 down.
The target in test [5] is Torsin-1A-interacting protein 2 (Homo sapiens) (UniProt Q8NFQ8). In words: small molecules binding lysate-expressed LULL1 – cell lysate, human LULL1 lysate, 635/667 nm fluorescence, primary screen (AID 1092).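 Note: probe is lysate of COS7 cells overexpressing human LULL1; score merges per-feature 667 nm fluorescence with signal-to-noise.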 The following applies: small-molecule microarray, hLULL1 lysate binding, 635 nm fluorescence; higher = more signal.
Sequence of Torsin-1A-interacting protein 2 (Homo sapiens) (Q8NFQ8 whole entry, looked up): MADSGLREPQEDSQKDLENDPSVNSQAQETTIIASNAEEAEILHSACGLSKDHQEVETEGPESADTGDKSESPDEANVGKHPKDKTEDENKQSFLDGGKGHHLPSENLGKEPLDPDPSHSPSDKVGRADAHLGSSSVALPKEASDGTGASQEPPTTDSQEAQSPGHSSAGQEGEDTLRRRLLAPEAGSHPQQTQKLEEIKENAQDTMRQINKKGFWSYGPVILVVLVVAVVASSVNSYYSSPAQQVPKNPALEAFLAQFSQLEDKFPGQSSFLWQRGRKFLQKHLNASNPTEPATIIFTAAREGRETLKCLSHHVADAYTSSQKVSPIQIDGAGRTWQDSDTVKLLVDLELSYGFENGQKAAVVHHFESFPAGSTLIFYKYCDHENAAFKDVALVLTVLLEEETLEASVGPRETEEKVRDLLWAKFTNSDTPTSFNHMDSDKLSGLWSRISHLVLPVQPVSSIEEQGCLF
The nature of test [6]: optical density change of DRC41 E. coli – strain DRC41, OD650, 24 h, E. coli filamentation project, primary screen (AID 1093).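 Note: MC1000 strain lacking acrAB efflux and sulA so SOS filamentation is blocked; test concentration not given here.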 The conditions noted are these: E. coli DRC41 growth, higher = more signal, called active from +8 up or from −8 down.
Test [7] is described as follows: probe aLefty2 binding to arrayed compounds – biochemical, biotinylated probe, 635/667 nm fluorescence, primary screen (AID 1094).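 Note: score merges spot fluorescence near 667 nm with spot signal-to-noise ratio.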 The following applies: small-molecule microarray, higher = more signal.
The test system of test [8] is Noggin (protein binding on small-molecule microarray). In words: small molecules binding Noggin protein – biochemical, 635/667 nm fluorescence, primary screen (AID 1095).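 Note: score merges 667 nm feature fluorescence with signal to noise over triplicate slides.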 The conditions noted are these: 635 nm fluorescence, higher = more signal.
The target in test [9] is Neurogenic locus notch homolog protein 3 (Homo sapiens) (UniProt Q9UM47). In words: small molecules binding NOTCH3 protein – biochemical, 635/667 nm fluorescence, primary screen (AID 1096). The conditions noted are these: small-molecule microarray, 635 nm fluorescence, higher = more signal.
Sequence of Neurogenic locus notch homolog protein 3 (Homo sapiens) (Q9UM47 whole entry, looked up): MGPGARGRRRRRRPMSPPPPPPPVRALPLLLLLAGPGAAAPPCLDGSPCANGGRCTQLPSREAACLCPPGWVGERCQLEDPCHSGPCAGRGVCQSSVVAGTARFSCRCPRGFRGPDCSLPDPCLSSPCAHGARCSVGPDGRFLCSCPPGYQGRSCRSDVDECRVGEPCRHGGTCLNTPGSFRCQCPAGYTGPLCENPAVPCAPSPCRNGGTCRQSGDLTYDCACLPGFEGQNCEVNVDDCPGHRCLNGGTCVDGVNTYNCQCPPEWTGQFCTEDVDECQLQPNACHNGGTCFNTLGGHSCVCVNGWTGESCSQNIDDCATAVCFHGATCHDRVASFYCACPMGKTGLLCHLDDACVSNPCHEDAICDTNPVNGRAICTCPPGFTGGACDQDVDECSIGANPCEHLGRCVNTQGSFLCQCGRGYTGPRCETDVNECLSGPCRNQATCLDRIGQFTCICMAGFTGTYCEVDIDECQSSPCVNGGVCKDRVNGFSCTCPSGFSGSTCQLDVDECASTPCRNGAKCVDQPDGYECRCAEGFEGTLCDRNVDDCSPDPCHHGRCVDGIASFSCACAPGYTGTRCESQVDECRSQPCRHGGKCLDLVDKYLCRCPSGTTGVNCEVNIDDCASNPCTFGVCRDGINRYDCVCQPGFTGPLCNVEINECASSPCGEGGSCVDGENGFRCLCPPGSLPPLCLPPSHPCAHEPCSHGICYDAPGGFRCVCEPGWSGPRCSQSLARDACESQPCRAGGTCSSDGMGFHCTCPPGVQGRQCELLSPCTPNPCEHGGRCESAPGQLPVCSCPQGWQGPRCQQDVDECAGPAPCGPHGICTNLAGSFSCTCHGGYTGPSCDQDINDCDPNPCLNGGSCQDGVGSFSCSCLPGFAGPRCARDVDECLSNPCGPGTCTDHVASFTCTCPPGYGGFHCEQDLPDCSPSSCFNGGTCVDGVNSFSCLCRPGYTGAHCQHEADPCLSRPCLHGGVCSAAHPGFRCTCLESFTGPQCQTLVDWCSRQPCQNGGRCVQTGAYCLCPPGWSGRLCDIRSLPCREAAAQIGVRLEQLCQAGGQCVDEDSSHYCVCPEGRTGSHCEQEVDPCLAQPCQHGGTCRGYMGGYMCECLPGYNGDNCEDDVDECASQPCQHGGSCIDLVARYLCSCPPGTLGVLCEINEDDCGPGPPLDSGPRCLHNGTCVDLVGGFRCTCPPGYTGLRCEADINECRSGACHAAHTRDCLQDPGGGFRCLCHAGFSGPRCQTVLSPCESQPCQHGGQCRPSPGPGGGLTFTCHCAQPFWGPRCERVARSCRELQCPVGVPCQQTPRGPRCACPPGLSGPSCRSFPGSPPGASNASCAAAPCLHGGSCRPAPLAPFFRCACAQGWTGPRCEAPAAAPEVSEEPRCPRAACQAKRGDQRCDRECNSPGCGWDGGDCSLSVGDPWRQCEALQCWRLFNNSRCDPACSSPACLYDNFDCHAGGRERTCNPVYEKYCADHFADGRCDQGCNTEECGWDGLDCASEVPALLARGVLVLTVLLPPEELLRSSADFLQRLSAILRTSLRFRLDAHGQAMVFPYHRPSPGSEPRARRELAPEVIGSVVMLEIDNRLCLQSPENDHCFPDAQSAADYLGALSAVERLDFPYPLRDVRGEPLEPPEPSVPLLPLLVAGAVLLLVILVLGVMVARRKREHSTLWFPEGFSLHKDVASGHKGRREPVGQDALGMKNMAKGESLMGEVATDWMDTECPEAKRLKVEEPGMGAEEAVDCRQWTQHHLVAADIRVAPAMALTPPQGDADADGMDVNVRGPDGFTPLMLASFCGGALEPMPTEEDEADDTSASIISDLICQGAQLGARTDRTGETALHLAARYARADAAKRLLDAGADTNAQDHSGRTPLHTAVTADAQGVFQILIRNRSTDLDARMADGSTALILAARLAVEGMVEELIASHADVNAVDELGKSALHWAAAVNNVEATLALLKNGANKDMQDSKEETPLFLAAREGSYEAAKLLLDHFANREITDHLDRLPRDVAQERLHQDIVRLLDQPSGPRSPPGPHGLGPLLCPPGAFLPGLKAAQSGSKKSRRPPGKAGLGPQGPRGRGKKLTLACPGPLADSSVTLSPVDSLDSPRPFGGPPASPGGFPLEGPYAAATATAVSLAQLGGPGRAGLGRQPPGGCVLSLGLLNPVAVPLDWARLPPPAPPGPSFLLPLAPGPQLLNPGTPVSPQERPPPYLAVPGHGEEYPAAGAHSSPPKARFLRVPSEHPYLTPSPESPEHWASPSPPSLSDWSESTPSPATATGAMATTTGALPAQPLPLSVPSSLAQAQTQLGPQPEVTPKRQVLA
A short description of test [10]: probe aEGFR binding to arrayed compounds – biochemical, biotinylated probe, 635/667 nm fluorescence, primary screen (AID 1097).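 Note: probe is a biotinylated anti-EGFR antibody binding compounds printed on slides; score combines fluorescence near 667 nm and signal to noise of each spot.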 The conditions noted are these: small-molecule microarray, higher = more signal.
Test [11] has as its system Plasmodium falciparum Sir2 (PF13_0152, Sir2A). In words: Plasmodium falciparum Sir2A binding compounds – biochemical, small-molecule microarray, 635 nm fluorescence, primary screen (AID 1098).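 Note: score merges spot fluorescence intensity with its signal-to-noise ratio.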 The conditions noted are these: fluorescence 635 nm, higher = more signal.
A short description of test [12]: probe aDKK1 binding to arrayed compounds – biochemical, biotinylated probe, 635/667 nm fluorescence, primary screen (AID 1099).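 Note: score merges 667nm spot fluorescence with signal to noise across triplicate slides; reference of the scale not given here.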 The conditions noted are these: small-molecule microarray, higher = more signal.
The nature of test [13]: probe aCHRDL2 binding to arrayed compounds – biochemical, biotinylated probe, 635/667 nm fluorescence, primary screen (AID 1100). The conditions noted are these: small-molecule microarray, higher = more signal.
Test [14] is described as follows: change in splice reporter luminescence, either direction, cell-based, HEK293, spliceosome inhibition project, primary screen (AID 1101).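 Note: HEK293 cells carrying a splicing-competent luciferase reporter gene; test concentration not given here.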 The following applies: HEK293 splicing luciferase reporter, 24 h, higher = more signal, called active from +8 up or from −8 down. For orientation: In a reporter assay the amount or activity of a reporter protein is the signal.
Test [15] has as its target Fibroblast growth factor 10 (Homo sapiens) (UniProt O15520). Description: compounds binding fibroblast growth factor 10 – biochemical, small-molecule microarray, 635 nm fluorescence, primary screen (AID 1102). The conditions noted are these: FGF10 binding, fluorescence 635 nm, higher = more signal.
The subject of test [16] is glycogen synthase kinase-3 (GSK3A per assay name; protocol says GSK3B). In words: compounds binding glycogen synthase kinase-3 – biochemical, small-molecule microarray, 635 nm fluorescence, GSK3A, primary screen (AID 1103). Note: the record names both GSK3A and GSK3B. The conditions noted are these: fluorescence 635 nm, higher = more signal.
Test [17] addresses Epidermal growth factor receptor (Homo sapiens) (UniProt P00533). In words: compounds binding epidermal growth factor receptor – biochemical, small-molecule microarray, 635 nm fluorescence, primary screen (AID 1104).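 Note: score merges 667 nm emission intensity with spot signal to noise over triplicate slides.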 The conditions noted are these: EGFR binding, higher = more signal.
The target in test [18] is Follistatin-related protein 3 (Homo sapiens) (UniProt O95633). In words: compounds binding follistatin-related protein 3 – biochemical, small-molecule microarray, 635 nm fluorescence, primary screen (AID 1105).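 Note: score merges emission near 667 nm and signal to noise per printed spot across three slides.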 The conditions noted are these: FSTL3 binding, higher = more signal.
Sequence of Follistatin-related protein 3 (Homo sapiens) (O95633 whole entry, looked up): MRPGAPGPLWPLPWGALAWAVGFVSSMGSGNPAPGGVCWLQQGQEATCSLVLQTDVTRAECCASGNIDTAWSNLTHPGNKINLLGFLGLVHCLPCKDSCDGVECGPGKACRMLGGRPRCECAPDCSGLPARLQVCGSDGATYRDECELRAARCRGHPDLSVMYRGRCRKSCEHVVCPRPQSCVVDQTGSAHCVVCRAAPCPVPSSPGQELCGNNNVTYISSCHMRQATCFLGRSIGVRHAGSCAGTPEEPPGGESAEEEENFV
Test [19] has as its target Dickkopf-related protein 1 (Homo sapiens) (UniProt O94907). In words: small molecules binding DKK1 protein – biochemical, small-molecule microarray, 635 nm fluorescence scan, primary screen (AID 1106).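 Note: score merges emission near 667 nm with signal to noise over three replicate slides.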 The following applies: higher = more signal.
Test [20] deals with Inhibin beta A chain (activin A). In words: small molecules binding activin A – biochemical, small-molecule microarray, 635 nm fluorescence scan, primary screen (AID 1107).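 Note: mouse activin A protein probed at 4.33 µg/mL on printed slides; score merges bound-protein fluorescence near 667 nm with spot signal-to-noise.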 The conditions noted are these: INHBA, higher = more signal.

The structures appear in SMILES notation. Calls of active or inactive are those of the source.

Sequence of Epidermal growth factor receptor (Homo sapiens) (P00533 whole entry, looked up): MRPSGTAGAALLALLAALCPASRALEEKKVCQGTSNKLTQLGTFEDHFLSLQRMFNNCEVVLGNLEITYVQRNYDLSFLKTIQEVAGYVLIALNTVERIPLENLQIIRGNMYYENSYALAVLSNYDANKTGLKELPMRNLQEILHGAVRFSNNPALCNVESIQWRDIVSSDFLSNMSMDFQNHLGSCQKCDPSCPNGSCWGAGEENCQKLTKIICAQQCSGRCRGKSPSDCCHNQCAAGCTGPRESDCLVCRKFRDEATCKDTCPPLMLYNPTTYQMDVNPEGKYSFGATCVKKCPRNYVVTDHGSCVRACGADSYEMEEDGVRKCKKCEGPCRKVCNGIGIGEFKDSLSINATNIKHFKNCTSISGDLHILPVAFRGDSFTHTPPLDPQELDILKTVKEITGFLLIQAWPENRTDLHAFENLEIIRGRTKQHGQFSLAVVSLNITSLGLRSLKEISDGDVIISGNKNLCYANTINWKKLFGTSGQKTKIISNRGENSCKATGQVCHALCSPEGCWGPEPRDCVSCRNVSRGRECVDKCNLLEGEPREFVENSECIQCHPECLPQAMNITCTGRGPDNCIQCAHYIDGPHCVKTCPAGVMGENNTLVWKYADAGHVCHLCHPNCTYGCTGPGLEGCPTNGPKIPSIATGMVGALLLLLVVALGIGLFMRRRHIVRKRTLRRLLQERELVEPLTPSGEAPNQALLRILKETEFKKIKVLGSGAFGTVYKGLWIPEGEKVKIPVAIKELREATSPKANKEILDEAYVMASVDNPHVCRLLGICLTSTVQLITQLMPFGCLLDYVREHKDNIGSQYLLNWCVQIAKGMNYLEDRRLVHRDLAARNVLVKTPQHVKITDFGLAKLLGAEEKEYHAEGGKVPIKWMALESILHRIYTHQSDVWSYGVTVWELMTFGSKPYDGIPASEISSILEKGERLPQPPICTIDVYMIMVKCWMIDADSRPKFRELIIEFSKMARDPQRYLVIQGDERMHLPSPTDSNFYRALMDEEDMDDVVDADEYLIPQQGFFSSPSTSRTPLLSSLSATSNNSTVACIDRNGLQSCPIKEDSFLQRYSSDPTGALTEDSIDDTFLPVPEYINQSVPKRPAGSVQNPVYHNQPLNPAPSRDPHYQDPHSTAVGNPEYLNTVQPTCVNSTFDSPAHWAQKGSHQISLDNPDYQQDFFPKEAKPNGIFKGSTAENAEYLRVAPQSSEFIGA
Sequence of Fibroblast growth factor 10 (Homo sapiens) (O15520 whole entry, looked up): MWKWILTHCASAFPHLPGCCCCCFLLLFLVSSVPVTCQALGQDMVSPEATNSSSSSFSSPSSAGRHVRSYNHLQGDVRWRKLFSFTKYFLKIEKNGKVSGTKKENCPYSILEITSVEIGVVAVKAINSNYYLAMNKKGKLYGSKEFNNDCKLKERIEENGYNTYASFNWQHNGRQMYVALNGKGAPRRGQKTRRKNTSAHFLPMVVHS
Sequence of Dickkopf-related protein 1 (Homo sapiens) (O94907 whole entry, looked up): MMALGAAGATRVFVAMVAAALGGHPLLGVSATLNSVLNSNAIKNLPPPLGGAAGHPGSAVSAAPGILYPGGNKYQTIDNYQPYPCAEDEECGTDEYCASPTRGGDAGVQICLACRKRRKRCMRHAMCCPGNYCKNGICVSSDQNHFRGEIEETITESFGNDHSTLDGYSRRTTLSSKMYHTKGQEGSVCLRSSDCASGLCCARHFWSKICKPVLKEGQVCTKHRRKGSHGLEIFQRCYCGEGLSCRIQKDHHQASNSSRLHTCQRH

As to `CC(C)CON=C1C[C@@H](O)[C@@H](O)[C@@H]2[C@@H]3C(=O)N(C[C@@H]4CCCO4)C(=O)[C@@H]3CC[C@@H]12`, the composite z-score in [1] is 0.242; in [5], 1.38; in [7] it was -0.209; in test [8] it was 0.262; in test [9] it was -0.435; in test [10], -0.22. Further, the composite z-score is 0.0599 in [11]; 0.52 in test [12]; 0.0562 in test [13]; -0.231 in [15]; -0.622 in test [16]; -0.151 in [17]. For the same compound, the results for the composite z-score in test [18], in [19] and in test [20] were -0.336, -0.554 and -0.148, respectively. Further, the z-score in test [2] is -1.49 (inactive); in test [3], 0.283 (inactive); in [4], -0.625 (inactive); in test [6] it was 1.27 (inactive); in test [14] it was 0.926 (inactive).
As to `CC1O[C@H]2C3=C(C(=O)[C@@H]4O[C@@H]4[C@H]3O)[C@@H]1C1[C@@H](C)OC=C3[C@H](O)C4O[C@@H]4C(=NOCc4ccccc4)[C@]312` (stereo not given in full), the composite z-score in [1] is -0.543; in [5], 0.578; in test [7], -0.192; in test [8] it was 0.521; in test [9], -0.128; in test [10], -0.148. Moreover, the composite z-score was 0.0395 in [11]; -0.129 in test [12]; -0.326 in test [13]; 0.0791 in test [15]; -0.14 in [16]; 0.191 in test [17]. Further, the composite z-score in [18] is -0.3; in [19] it was 0.155; in [20], 0.121. Besides, the z-score is 0.247 (inactive) in [2]; -0.602 (inactive) in test [3]; 0.089 (inactive) in test [4]; -0.42 (inactive) in test [6]; -0.469 (inactive) in test [14].
With `O=C1[C@H]2[C@H]3[C@H](O)[C@H](O)CC(=NOC[C@@H](O)COCc4ccco4)[C@H]3CC[C@H]2C(=O)N1c1ccc(F)cc1F`, the composite z-score in test [1] was -0.012; in test [5] it was -0.701; in test [7], -0.469; in test [8], -0.349; in test [9] it was -0.927; in test [10], -0.165. Moreover, the composite z-score in test [11] was -0.295; in [12], 0.0973; in test [13], -0.901; in test [15], -0.921; in test [16], 0.0894; in test [17], -0.553. The composite z-score in [18] is -0.529; in [19], -0.301; in test [20], -0.413. In addition, the z-score in test [2] is -3.68 (inactive); in [3], -1.99 (inactive); in test [4], -1.97 (inactive); in test [6] it was -1.13 (inactive); in test [14], -2.86 (inactive).
Turning to `COC(=O)C=CCCc1coc(C=CCNC(=O)OC)n1`, the composite z-score in test [1] worked out at 1.45; in test [5] it was 0.254; in test [7], 0.17; in [8], 1.37; in test [9] it was 1.08; in test [10], 0.161. Also, the composite z-score is 0.844 in test [11]; 0.161 in test [12]; -0.388 in test [13]; 0.789 in test [15]; 0.643 in test [16]; 0.867 in test [17]. The figures for the composite z-score in test [18], in [19] and in test [20] were 1.07, 1.16 and 1.3, respectively. Besides, the z-score in [2] is 0.339 (inactive); in [3] it was 0.255 (inactive); in test [4] it was 0.196 (inactive); in test [6], -1.42 (inactive); in test [14], 0.183 (inactive).
On to `CCC=CCCC(OC(=O)c1ccc(Br)cc1)C1=CCCCC1=O` (stereo not given), for which the composite z-score in test [1] was 1.33; in [5], 1.35; in [7], -0.0018; in test [8], 0.493; in test [9] it was 0.554; in test [10], -0.0187. Besides, the composite z-score is 0.964 in test [11]; -0.305 in test [12]; 0.457 in [13]; 0.681 in test [15]; 0.166 in test [16]; 0.718 in [17]. The composite z-score in test [18] was found to be 1.05; in [19], 0.592; in test [20], 1.55. Further, the z-score in test [2] was -1.32 (inactive); in [3] it was -5.44 (inactive); in [4] it was -2.98 (inactive); in test [6], -0.133 (inactive); in [14] it was 0.798 (inactive).

The values are drawn from PubChem BioAssay.
